The record followed here is the supplement of paper PMC9492666.

Experiment [1] concerns HCC1937. The experiment can be described thus: relative cell viability, compound + erastin, vs DMSO (fraction of DMSO control); higher = less growth inhibition. The note with it: 72 h.
Experiment [2] has as its system MDA-MB-231. The experiment is described as above. Conditions: 72 h.

Structures can show the parent of a compound that is named as a salt.
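Also: viability read by CCK-8 kit in 96-well plates, part of a combination screen pairing lipid-metabolism-targeting compounds with erastin.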

Regarding `COc1ccc(-c2coc3cc(O)cc(O)c3c2=O)cc1` [Biochanin A] + CCOc1ccccc1-n1c(C(C)N2CCN(C(=O)COc3ccc(Cl)cc3)CC2)nc2ccccc2c1=O [erastin], the relative cell viability in experiment [1] was 0.589; in experiment [2], 0.559.
The matching figures for `COc1cccc(CNc2ccc(S(=O)(=O)Nc3nc4ccccc4s3)cc2)c1O` + CCOc1ccccc1-n1c(C(C)N2CCN(C(=O)COc3ccc(Cl)cc3)CC2)nc2ccccc2c1=O [erastin]: 0.639 and 0.68.
For `CC(C)[C@H]1CC[C@H](C(=O)N[C@H](Cc2ccccc2)C(=O)O)CC1` [Nateglinide] + CCOc1ccccc1-n1c(C(C)N2CCN(C(=O)COc3ccc(Cl)cc3)CC2)nc2ccccc2c1=O [erastin], the relative cell viability turned out to be 0.666 in experiment [1] and 0.734 in experiment [2].
Consider `C[C@@H]1C(=O)O[C@H]2[C@H](O)[C@@]34O[C@@H]5OC(=O)[C@H](O)[C@@]56[C@H](C(C)(C)C)[C@H](O)C(OC3=O)[C@]64[C@@]12O` (some centres not stated) [Ginkgolide C] + CCOc1ccccc1-n1c(C(C)N2CCN(C(=O)COc3ccc(Cl)cc3)CC2)nc2ccccc2c1=O [erastin], for which the values for the relative cell viability in experiment [1] and in experiment [2] were 0.697 and 0.747, respectively.
For the compound `CCCCCCS(=O)(=O)NC(=O)c1ccc(CSCc2ccc(-c3ccccc3)cc2)cc1` + CCOc1ccccc1-n1c(C(C)N2CCN(C(=O)COc3ccc(Cl)cc3)CC2)nc2ccccc2c1=O [erastin], the relative cell viability in experiment [1] is 0.705; in experiment [2] it was 0.733.
For `O=c1ccc2cc(O)c(O)cc2o1` [Esculetin] + CCOc1ccccc1-n1c(C(C)N2CCN(C(=O)COc3ccc(Cl)cc3)CC2)nc2ccccc2c1=O [erastin], the figures for the relative cell viability in experiment [1] and in experiment [2] were 0.648 and 0.711, respectively.
On the same counts, the results for `O=C(O)/C=C/c1ccc(O)c(O)c1` [Caffeic Acid] + CCOc1ccccc1-n1c(C(C)N2CCN(C(=O)COc3ccc(Cl)cc3)CC2)nc2ccccc2c1=O [erastin] are 0.777 and 0.979.
In the case of `CC(C)c1onc(-c2c(Cl)cccc2Cl)c1COc1ccc(/C=C/c2cccc(C(=O)O)c2)c(Cl)c1` + CCOc1ccccc1-n1c(C(C)N2CCN(C(=O)COc3ccc(Cl)cc3)CC2)nc2ccccc2c1=O [erastin], the relative cell viability turned out to be 0.722 in experiment [1] and 0.762 in experiment [2].
As for `CCOC(=O)N1c2ccc(C(F)(F)F)cc2[C@@H](N(Cc2cc(C(F)(F)F)cc(C(F)(F)F)c2)C(=O)OC)C[C@H]1CC` [Torcetrapib] + CCOc1ccccc1-n1c(C(C)N2CCN(C(=O)COc3ccc(Cl)cc3)CC2)nc2ccccc2c1=O [erastin], the relative cell viability in experiment [1] was found to be 0.66; in experiment [2], 0.823.
With `C[N+](C)(C)CC(O)CC(=O)[O-]` (stereo not drawn) [L(-)-Carnitine] + CCOc1ccccc1-n1c(C(C)N2CCN(C(=O)COc3ccc(Cl)cc3)CC2)nc2ccccc2c1=O [erastin], the figures for the relative cell viability in experiment [1] and in experiment [2] were 0.781 and 0.91, respectively.
In the case of `CCN(CC)CCN(Cc1ccc(-c2ccc(C(F)(F)F)cc2)cc1)C(=O)Cn1c(SCc2ccc(F)cc2)nc(=O)c2c1CCC2` [Darapladib] + CCOc1ccccc1-n1c(C(C)N2CCN(C(=O)COc3ccc(Cl)cc3)CC2)nc2ccccc2c1=O [erastin], the relative cell viability is 0.0574 in experiment [1] and 0.296 in experiment [2].
Regarding `CCN(CC)C(=O)N1CCN(C)CC1` [Diethylcarbamazine citrate] + CCOc1ccccc1-n1c(C(C)N2CCN(C(=O)COc3ccc(Cl)cc3)CC2)nc2ccccc2c1=O [erastin], the results for the relative cell viability in experiment [1] and in experiment [2] were 0.729 and 0.907, respectively.
With `C[C@H](CCOc1cccc(CC(=O)O)c1)N(Cc1cccc(C(F)(F)F)c1Cl)CC(c1ccccc1)c1ccccc1` + CCOc1ccccc1-n1c(C(C)N2CCN(C(=O)COc3ccc(Cl)cc3)CC2)nc2ccccc2c1=O [erastin], the figures for the relative cell viability in experiment [1] and in experiment [2] were 0.602 and 0.384, respectively.
As for `CC1(C)C[C@H]2C3=CC[C@@H]4[C@@]5(C)CC[C@H](O)[C@@](C)(CO)[C@@H]5CC[C@@]4(C)[C@]3(C)C[C@H](O)[C@@]2(CO)[C@@H](O)[C@@H]1O` [Gymnemagenin] + CCOc1ccccc1-n1c(C(C)N2CCN(C(=O)COc3ccc(Cl)cc3)CC2)nc2ccccc2c1=O [erastin], the figures for the relative cell viability in experiment [1] and in experiment [2] were 0.918 and 0.785, respectively.
The matching figures for `CC(C)(Oc1ccc(CCNC(=O)c2ccc(Cl)cc2)cc1)C(=O)O` [Bezafibrate] + CCOc1ccccc1-n1c(C(C)N2CCN(C(=O)COc3ccc(Cl)cc3)CC2)nc2ccccc2c1=O [erastin]: 0.736 and 0.937.
Take `Cc1cc(SCc2sc(-c3ccc(C(F)(F)F)c(F)c3)nc2C)ccc1OCC(=O)O` + CCOc1ccccc1-n1c(C(C)N2CCN(C(=O)COc3ccc(Cl)cc3)CC2)nc2ccccc2c1=O [erastin]: the relative cell viability in experiment [1] was found to be 0.849; in experiment [2], 0.799.
Turning to `CSc1ccc(C(=O)/C=C/c2cc(C)c(OC(C)(C)C(=O)O)c(C)c2)cc1` [Elafibranor] + CCOc1ccccc1-n1c(C(C)N2CCN(C(=O)COc3ccc(Cl)cc3)CC2)nc2ccccc2c1=O [erastin], the relative cell viability was 0.858 in experiment [1] and 0.602 in experiment [2].
As to `O=c1c(-c2ccc(O)cc2)coc2cc(O)ccc12` [Daidzein] + CCOc1ccccc1-n1c(C(C)N2CCN(C(=O)COc3ccc(Cl)cc3)CC2)nc2ccccc2c1=O [erastin], the relative cell viability was 0.827 in experiment [1] and 0.619 in experiment [2].
With `C[C@H]1N=C(N(C)C)N=C(N)N1` [Imeglimin hydrochloride] + CCOc1ccccc1-n1c(C(C)N2CCN(C(=O)COc3ccc(Cl)cc3)CC2)nc2ccccc2c1=O [erastin], the relative cell viability in experiment [1] is 0.69; in experiment [2], 0.695.
As for `CCOC(=O)C(C)(C)Oc1ccc(Cl)cc1` [Clofibrate] + CCOc1ccccc1-n1c(C(C)N2CCN(C(=O)COc3ccc(Cl)cc3)CC2)nc2ccccc2c1=O [erastin], the results for the relative cell viability in experiment [1] and in experiment [2] were 0.801 and 0.653, respectively.
For the compound `CN(C)C(=N)NC(=N)N` [Metformin] + CCOc1ccccc1-n1c(C(C)N2CCN(C(=O)COc3ccc(Cl)cc3)CC2)nc2ccccc2c1=O [erastin], the relative cell viability turned out to be 0.63 in experiment [1] and 0.546 in experiment [2].
Consider `CC(C)c1nc(N(C)S(C)(=O)=O)nc(-c2ccc(F)cc2)c1/C=C/[C@@H](O)C[C@@H](O)CC(=O)O` [Rosuvastatin] + CCOc1ccccc1-n1c(C(C)N2CCN(C(=O)COc3ccc(Cl)cc3)CC2)nc2ccccc2c1=O [erastin], for which the relative cell viability came out at 0.656 in experiment [1] and 0.781 in experiment [2].
Take `Cc1nc(Nc2cnn(C3CCNCC3)c2)nc2c1N(C)C(=O)c1cc3ccccc3cc1N2C` + CCOc1ccccc1-n1c(C(C)N2CCN(C(=O)COc3ccc(Cl)cc3)CC2)nc2ccccc2c1=O [erastin]: the relative cell viability in experiment [1] turned out to be 0.215; in experiment [2] it was 0.421.
`O=C(CN1CCN(C(=O)c2ccco2)CC1)Nc1cc(C(F)(F)F)ccc1Cl` + CCOc1ccccc1-n1c(C(C)N2CCN(C(=O)COc3ccc(Cl)cc3)CC2)nc2ccccc2c1=O [erastin]: the relative cell viability in experiment [1] worked out at 0.638; in experiment [2] it was 0.463.
Regarding `CC(C)OC(=O)C(C(=O)OC(C)C)=C1SC=CS1` [Malotilate] + CCOc1ccccc1-n1c(C(C)N2CCN(C(=O)COc3ccc(Cl)cc3)CC2)nc2ccccc2c1=O [erastin], the relative cell viability in experiment [1] is 0.459; in experiment [2] it was 0.644.
Consider `C=C(C)[C@@H]1CCC2=CC(=O)C[C@@H](C)[C@]2(C)C1` [Nootkatone] + CCOc1ccccc1-n1c(C(C)N2CCN(C(=O)COc3ccc(Cl)cc3)CC2)nc2ccccc2c1=O [erastin], for which the relative cell viability in experiment [1] was 0.577; in experiment [2] it was 0.706.
For the compound `CC(C)(O)c1ccccc1CC[C@@H](SCC1(CC(=O)O)CC1)c1cccc(/C=C/c2ccc3ccc(Cl)cc3n2)c1` [Montelukast] + CCOc1ccccc1-n1c(C(C)N2CCN(C(=O)COc3ccc(Cl)cc3)CC2)nc2ccccc2c1=O [erastin], the relative cell viability in experiment [1] is 0.561; in experiment [2], 0.829.
In the case of `CN(C(=O)n1cnc(-c2ccc[n+]([O-])c2)c1)C1CCCCC1` + CCOc1ccccc1-n1c(C(C)N2CCN(C(=O)COc3ccc(Cl)cc3)CC2)nc2ccccc2c1=O [erastin], the relative cell viability in experiment [1] is 0.427; in experiment [2], 0.613.
Take `Nc1ncnc2c1ncn2[C@@H]1O[C@H](COP(=O)(O)O)[C@@H](O)[C@H]1O` [Adenosine 5'-monophosphate] + CCOc1ccccc1-n1c(C(C)N2CCN(C(=O)COc3ccc(Cl)cc3)CC2)nc2ccccc2c1=O [erastin]: the results for the relative cell viability in experiment [1] and in experiment [2] were 0.642 and 0.716, respectively.
The matching figures for `CCC(=O)O[C@]1(C(=O)SCF)[C@H](C)C[C@H]2[C@@H]3C[C@H](F)C4=CC(=O)C=C[C@]4(C)[C@@]3(F)[C@@H](O)C[C@@]21C` [Fluticasone propionate] + CCOc1ccccc1-n1c(C(C)N2CCN(C(=O)COc3ccc(Cl)cc3)CC2)nc2ccccc2c1=O [erastin]: 0.967 and 0.545.
Regarding `CCCC[S+]([O-])c1sc2nc(-c3cccs3)cc(-c3ccccc3)c2c1N` (configuration not stated) + CCOc1ccccc1-n1c(C(C)N2CCN(C(=O)COc3ccc(Cl)cc3)CC2)nc2ccccc2c1=O [erastin], the relative cell viability in experiment [1] came out at 0.72; in experiment [2] it was 0.715.
